Activity calls are given as the source filed them. How the calls were made is not given here.
Assay: inhibition of Brca1/Bard1 split-luciferase complementation, confirmation, counter-screen for Mdm2/MdmX interaction inhibitor project, luminescence, single concentration (AID 504668)
Settings: Brca1/Bard1 bimolecular luciferase complementation counterscreen, at 8 µM, active compounds read high

Structure (SMILES)	inhibition
C=CCc1cccc(/C=N/NC(=O)c2ccc3nc[nH]c3c2)c1O	26.2% (active)
Cc1ccc2nc(-c3ccccn3)c(Nc3ccccc3C)n2c1	35.8% (active)
O=C(CCCN1C(=O)/C(=C\c2ccccc2)SC1=S)Nc1ccccc1O	30.3% (active)
COC(=O)[C@@H]1C[C@]2(OC(=O)c3ccccc3)C=CC(=O)C[C@@H]2N1C(=O)OCc1ccccc1	34.4% (active)
CC(NC(=O)/C(C#N)=C/c1ccc(Cl)c([N+](=O)[O-])c1)c1ccccc1 (centres undefined)	29% (active)
CCCCN(Cc1ccco1)C(=O)c1cc2c(=O)[nH]c3ccc(C)cc3c2s1	23.8% (active)
COc1ccc(/C(C)=N/NC(=O)c2cccc(S(=O)(=O)N3CCCC3)c2)c(O)c1	34.4% (active)
O=C(CNc1ccc(F)cc1)N/N=C/c1c(O)ccc2ccccc12	27.9% (active)
CC1=NN(c2nc(-c3ccc(C)cc3)cs2)C(=O)C1N=Nc1ccccc1O (centres undefined)	32.5% (active)
CCOc1ccccc1Nc1nnc(SC(C)C(=O)Nc2nc(-c3ccccc3)cs2)s1 (centres undefined)	35.2% (active)
CCC(=O)NC(c1ccc(OC)cc1)c1cc(Cl)c2cccnc2c1O (centres undefined)	25.5% (active)
O=C(NC(Nc1ncc(S(=O)(=O)c2ccc([N+](=O)[O-])cc2)s1)(C(F)(F)F)C(F)(F)F)c1ccc(Cl)cc1	29.5% (active)
CN1CCN(C(=O)CCCN2C(=O)/C(=C/c3ccccc3)SC2=S)CC1	30.5% (active)
Cc1ccc(/C=N/NC(=O)c2c(-c3ccccc3)noc2C)c(O)c1	31.1% (active)
COc1ccc([C@@H]2[C@@H]3C(=O)N(C(C)(C)C)C(=O)[C@@H]3[C@]3(Cc4ccccc4)C(=O)N(c4ccc(C(F)(F)F)cc4)C(=O)N23)cc1	27.8% (active)
Oc1ccc(CNc2ccccc2F)c2cccnc12	30.8% (active)
O=C(CCl)Nc1cn(-c2ccccc2)nc1-c1ccc(F)cc1	32.9% (active)
O=C(NC(Cc1c[nH]c2ccccc12)C(=O)Nc1ccc(OC(F)(F)F)cc1)c1cccs1 (centres undefined)	25.7% (active)
CC(C)C(=O)N1CCN(c2ccc(NC(=O)c3ccc([N+](=O)[O-])o3)cc2)CC1	23.4% (active)
O=C1[C@H]2[C@@H](c3ccc(F)cc3)N3C(=O)N(c4ccc(Br)cc4)C(=O)[C@@]3(Cc3ccc(Cl)cc3)[C@H]2C(=O)N1C1CCCCC1	27.8% (active)

Structure (SMILES)	inhibition
CC(C)(C)N1C(=O)[C@H]2[C@@H](c3ccc(Br)cc3)N3C(=O)N(c4ccc(Br)cc4)C(=O)[C@@]3(Cc3ccccc3)[C@H]2C1=O	35.6% (active)
Cc1cccc(/C=N/NC(=O)c2c(-c3ccccc3)noc2C)c1O	35.6% (active)
Cc1cc(C)c(S(=O)(=O)N2CCCCC2CCNC(=O)C(=O)NC2CC2)c(C)c1 (centres undefined)	25.4% (active)
CC#CC[N+](C)(C)CCCCCCCCCCCC	29.6% (active)
CCCCSc1nc(C)cc(SCC(=O)N/N=C/c2cccc(OC)c2O)n1	34.4% (active)
O=Cc1[nH]c2ccccc2c1N(C(=O)CCl)c1ccc([N+](=O)[O-])cc1	25.5% (active)
Cc1cc([N+](=O)[O-])cc(/C=N\NC(=O)C2COc3ccccc3O2)c1O (centres undefined)	27.6% (active)
Cc1ccc(-n2c(-c3ccccc3)c[n+]3c2CCc2ccccc2-3)c(C)c1	26.4% (active)
CCOC(=O)c1cnc(-n2nc(C)cc2C)nc1NNc1nc(-c2ccccc2)cc(-c2ccccc2)n1	25% (active)
CCOc1ccc(CNC(=O)c2cc3oc4ccccc4c3n2C)cc1	25.6% (active)
Cn1cccc1-c1cc(C(=O)N/N=C/c2cc(Br)ccc2O)[nH]n1	25.9% (active)
Cc1ccc(NC(=O)c2ccccc2NS(=O)(=O)c2ccc(Cl)s2)cc1	28.9% (active)
CCN(CC)c1ccc(/C=N/NC(=O)c2c(Cl)cnn2C)c(O)c1	26.9% (active)
O=C(Nc1ccc(-c2nc3ccccc3[nH]2)cc1)c1ccc2c(c1)OCO2	28.7% (active)
CC(=O)c1ccc(NC(=O)c2cc(CC(C)C)nc3ccccc23)cc1	33.6% (active)
O=C(NNc1c2ccccc2nc2ccccc12)C(O)c1ccccc1 (centres undefined)	34.4% (active)
CCc1nc(Nc2ccncc2)c2oc3ccccc3c2n1	31.6% (active)
Cc1ccc(S(=O)(=O)CCc2nc3ccccc3n2CCC#N)cc1	32.2% (active)
Cc1oc2c(Cl)c(Cl)c(O)c(CN(C)C)c2c1C(=O)c1ccc(Cl)cc1	26.8% (active)

— PubChem BioAssay
